PMP22 txn: Cell-based coincidence reporter assay to measure PMP22 gene transcription in S16 Pmp22-F2sN cells - Primary screen; hit rate 2% among 43,000; Potency, µM (doses to about 57.5 µM), hits mostly inhibitors; S16 Pmp22-F2sN Schwann cells, FLuc/NLuc coincidence luminescence, 24 h; active = clear falling dose curves in both reporters; inconclusive = both reporters move, but less clearly or upward; inactive = either reporter flat; the % is the NLuc reporter signal
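Reporter cells (S16 Pmp22-F2sN, 500–1,000 per well) exposed to compounds for 24 h, 37C, 5% CO2; lysis with FLuc read after 10 min, then Stop&Glo and NLuc read after 10 min.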
pS6 MEF inh: Acumen qHTS Assay for Inhibitors of the mTORC1 Signaling Pathway in MEF (Tsc2-/-, p53-/-) Cells: Sytravon; AID 493208, 2011; Tsc2-/- p53-/- MEF, phospho-rpS6 immunofluorescence/PI, 24 h; hit rate 0.78% among 44,000; Potency, µM (titrated, usually from 38.3 µM), most hits filed as inhibitors; note: nearly all actives have a fitted effect of over 50% in size
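Read-out: phospho-S6 Alexa-488 intensity over PI intensity per well, scored as % active cells using thresholds from rapamycin (7.5 nM) and DMSO controls. Tsc2-/-, p53-/- MEFs exposed to compound for 24 h; PI cell count recorded as viability.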
S16 viability: Cell viability qHTS assay in S16 Pmp22-F2sN cells; S16 Pmp22-F2sN Schwann cells (luciferase reporters placed in the Pmp22 gene) viability, CellTiter-Glo, 24 h; Potency, µM (series often up to 57.5 µM), hits mostly cytotoxic; hit rate 0.48% among 43,000; AID 1508642, 2021; note: nearly all actives have a fitted effect of over 65% in size
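CellTiter-Glo counter-screen, qHTS, 1536-well. Cells: S16(c9) Pmp22-F2sN, 500-1,000/well in DMEM + 10% FBS. Cpd 23 nL pin transfer, 24 h, 37C/5% CO2. Read: luminescence, CCD imager.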
OvCa metastasis: Primary qHTS assay for Inhibitors of ovarian cancer metastasis using an organotypic tumor microenvironment (TME) model; hit rate 0.1% among 46,000; SKOV3ip1-GFP adhesion/invasion on 3D omental model, fluorescence; Potency, µM (titrated, usually from 45.8 µM), usual class: inhibitors; AID 1963576, 2024; note: nearly all actives have a fitted effect of over 65% in size
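A 3D layer of primary human omental fibroblasts, mesothelial cells, fibronectin and collagen I, grown 48 hr, received SKOV3ip1-GFP cells in serum-free medium plus compounds at 0.36-46 umol/L. After 2 hr RT and 16 hr 37 C, fixed adherent GFP cells were counted; normalized to DMSO and tomatine.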
NLuc saturating: Biochemical NLuc saturation counterscreen for small molecule modulators of PMP22 gene expression - Nano-Glo assay; shares compounds with PMP22 txn; Secreted NLuc enzyme (filtered S16 cell medium), Nano-Glo luminescence; Potency, µM (highest dose often 57.5 µM), actives largely listed as inhibitors; hit rate 4% among 690
NLuc Km counter: Biochemical coelenterazine-based NLuc counterscreen for small molecule modulators of PMP22 gene expression - Km assay; shares compounds with PMP22 txn; secreted NLuc enzyme, coelenterazine luminescence, Km conditions; Potency, µM (top dose mostly 57.5 µM), most hits filed as inhibitors; hit rate 5% among 690
FLuc ctr PMP22: Biochemical FLuc counterscreen for small molecule modulators of PMP22 gene expression | shares compounds with PMP22 txn | purified P. pyralis FLuc, luminescence, 10 min | Potency, µM (highest dose often 57.5 µM), most hits filed as inhibitors | 690 tested, under 10 active
Target sequence (P08659 whole entry, looked up): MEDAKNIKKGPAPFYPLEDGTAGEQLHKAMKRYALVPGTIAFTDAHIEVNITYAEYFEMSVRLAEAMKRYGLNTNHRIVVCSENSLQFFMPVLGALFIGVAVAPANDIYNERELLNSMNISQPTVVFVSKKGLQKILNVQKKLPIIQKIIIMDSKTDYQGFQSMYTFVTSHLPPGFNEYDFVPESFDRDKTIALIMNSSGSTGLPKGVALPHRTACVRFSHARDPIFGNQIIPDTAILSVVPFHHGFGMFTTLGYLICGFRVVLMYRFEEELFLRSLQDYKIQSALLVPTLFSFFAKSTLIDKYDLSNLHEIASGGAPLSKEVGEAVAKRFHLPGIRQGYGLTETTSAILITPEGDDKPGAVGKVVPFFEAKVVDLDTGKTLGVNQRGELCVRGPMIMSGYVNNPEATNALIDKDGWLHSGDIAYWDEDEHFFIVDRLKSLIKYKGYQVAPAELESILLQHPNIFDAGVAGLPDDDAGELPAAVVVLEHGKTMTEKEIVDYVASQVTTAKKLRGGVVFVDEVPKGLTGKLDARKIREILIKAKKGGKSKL
S16 F2sN tox cnf: Cell viability qHTS assay in S16 Pmp22-F2sN cells - Confirmatory screen; shares compounds with PMP22 txn; S16 Schwann cells viability, CellTiter-Glo ATP luminescence, 24 h; Potency, µM (highest dose often 57.5 µM), hits mostly cytotoxic; hit rate 7% among 690; AID 1508641, 2021
PMP22 txn cnf: Cell-based coincidence reporter assay to measure PMP22 gene transcription in S16 Pmp22-F2sN cells - Confirmatory screen. Potency, µM (titrated, usually from 57.5 µM), usual class: inhibitors. shares compounds with PMP22 txn. S16 Schwann cells Pmp22-F2sN, dual luciferase, 24 h. AID 1508646, 2021. hit rate 22% among 690; active = clear falling dose curves in both reporters; inconclusive = both reporters move, but less clearly or upward; inactive = either reporter flat; the % is the FLuc reporter signal
PMP22 prot conf: Cell-based HiBiT reporter assay to measure PMP22 protein expression in S16 Pmp22-HiBiT cells - Confirmatory screen; shares compounds with PMP22 txn; S16 Schwann cells Pmp22-HiBiT, luminescence, 48 h; Potency, µM (titrated, usually from 27.9 µM), usual class: inhibitors; 95 tested, under 10 active; AID 1508647, 2021
Target sequence (P25094 whole entry, looked up): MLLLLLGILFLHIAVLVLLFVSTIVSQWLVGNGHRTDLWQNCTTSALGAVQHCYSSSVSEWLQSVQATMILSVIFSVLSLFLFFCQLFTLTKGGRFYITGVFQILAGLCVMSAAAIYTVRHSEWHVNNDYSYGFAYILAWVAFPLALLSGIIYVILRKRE
Of the large screens only hits and unclear results are named; the others gave an inactive call (follow-up assays come after a bar, where shown). A selection: hits, their analogues and other compounds. The true share with any hit is near 2.6%. Unless noted, calls come from the whole dose curve; as a rule, active = well fitted curve in the direction sought with a large enough effect; inconclusive = small, poorly fitted or top-dose-only effect, or another doubt; inactive = no such curve, though single readings can be large; an effect the other way counts as inactive or inconclusive.

CCN1CCC(n2cc(CNc3cc(Cl)c4ncc(C#N)c(Nc5ccc(F)c(Cl)c5)c4c3)nn2)CC1	none (no result: PMP22 txn, pS6 MEF inh, S16 viability)
CC(C)OCCCNC(=O)CSc1c2c(nc3ccc(Cl)cc13)CCCC2	PMP22 txn 12µM, S16 viability inconclusive, OvCa metastasis inconclusive | NLuc saturating inactive | NLuc Km counter inactive | FLuc ctr PMP22 inactive | S16 F2sN tox cnf inconclusive | PMP22 txn cnf 19µM
CCN(CC)CCCNC(=O)CSc1c2c(nc3cc(Cl)ccc13)CCCC2	PMP22 txn 6.7µM, pS6 MEF inh inconclusive, S16 viability inconclusive, OvCa metastasis inconclusive | NLuc saturating inactive | NLuc Km counter inactive | FLuc ctr PMP22 inactive | S16 F2sN tox cnf inconclusive | PMP22 txn cnf 10µM | PMP22 prot conf inactive
O=C(CSc1c2c(nc3ccc(Cl)cc13)CCCC2)N1CCN(c2cccc(Cl)c2)CC1	PMP22 txn 20µM | NLuc saturating inactive | NLuc Km counter inactive | FLuc ctr PMP22 inactive | S16 F2sN tox cnf inactive | PMP22 txn cnf inconclusive
CCC1CCCCN1CCCNC(=O)c1ccc2c(c1)N(Cc1ccccc1F)C(=O)c1ccccc1S2(=O)=O (stereo not drawn)	PMP22 txn 8.9µM, pS6 MEF inh inconclusive, S16 viability inconclusive | NLuc saturating inactive | NLuc Km counter inactive | FLuc ctr PMP22 inactive | S16 F2sN tox cnf inconclusive | PMP22 txn cnf inconclusive
O=C(CCS(=O)(=O)c1nc(-c2ccc3c(c2)OCO3)cc(C(F)(F)F)n1)Nc1ccc(F)c(Cl)c1	PMP22 txn 13µM, S16 viability inconclusive, OvCa metastasis inconclusive | NLuc saturating inactive | NLuc Km counter inconclusive | FLuc ctr PMP22 inactive | S16 F2sN tox cnf inactive | PMP22 txn cnf inconclusive
Cc1cccc(NC(=O)C2CCCN(c3nnc(-n4c(C)ccc4C)s3)C2)c1C (stereo not drawn)	PMP22 txn 16µM | NLuc saturating inconclusive | NLuc Km counter inactive | FLuc ctr PMP22 inactive | S16 F2sN tox cnf inactive | PMP22 txn cnf inconclusive
COC(=O)Nc1ccc(-c2nc(N3CCOCC3)c3cnn(C4CCN(C(=O)OC)CC4)c3n2)cc1	none (no result: PMP22 txn, pS6 MEF inh, S16 viability)
Cc1cc(F)ccc1NC(=O)C1CCCN(c2nnc(-n3c(C)ccc3C)s2)C1 (stereo not drawn)	PMP22 txn inconclusive
COc1cc(C)c(Sc2cnc(NC(=O)c3ccc(CNC(C)C(C)(C)C)cc3)s2)cc1C(=O)N1CCN(C(C)=O)CC1 (stereo not drawn)	none (no result: PMP22 txn, pS6 MEF inh, S16 viability)
Cc1ccc(CNC(=O)Cn2c(=O)n(Cc3ccc(F)cc3)c(=O)c3sc4ccccc4c32)cc1	none
O=C(CSc1c2c(nc3ccc(Cl)cc13)CCCC2)N1CCN(c2ccc(Cl)cc2)CC1	PMP22 txn inconclusive
CC(C)c1ccc(NC(=O)N2CCN(c3ccc(Cl)c(Cl)c3)CC2)cc1	PMP22 txn 11µM | NLuc saturating inconclusive | NLuc Km counter inconclusive | FLuc ctr PMP22 inactive | S16 F2sN tox cnf inactive | PMP22 txn cnf inconclusive
Cc1c(Cn2c(C)nc3c(C(=O)O)cc(N4CCOCC4)cc32)cccc1C(F)(F)F	none (no result: PMP22 txn, pS6 MEF inh, S16 viability)
CCc1ccc(-n2c(=O)c3sc4ccccc4c3n(CC(=O)NCc3ccccc3)c2=O)cc1	PMP22 txn inconclusive
COc1ccccc1NC(=O)Cn1c(=O)n(-c2cccc(Cl)c2)c(=O)c2sc3ccccc3c21	PMP22 txn 10µM | NLuc saturating inactive | NLuc Km counter inactive | FLuc ctr PMP22 inactive | S16 F2sN tox cnf inconclusive | PMP22 txn cnf 6.5µM | PMP22 prot conf 6.5µM
Cc1ccc(CNC(=O)Cn2c(=O)n(-c3cccc(Cl)c3)c(=O)c3sc4ccccc4c32)cc1	PMP22 txn 9.5µM | NLuc saturating inactive | NLuc Km counter inactive | FLuc ctr PMP22 inactive | S16 F2sN tox cnf inconclusive | PMP22 txn cnf inconclusive
C[C@@H]1[C@H](C)CC[C@]2(C(=O)O)CC[C@]3(C)C(=CC[C@@H]4[C@@]5(C)CC[C@H](O)C(C)(C)[C@H]5CC[C@]43C)[C@@H]12	none (no result: PMP22 txn, pS6 MEF inh, S16 viability)
CC1(C)CCC[C@@]2(C)[C@@H]1CC[C@@]1(C)OC(=O)C[C@H]21	none (no result: PMP22 txn, pS6 MEF inh, S16 viability)
Cc1noc(/C=C/c2ccco2)c1S(=O)(=O)N1CCC(C(=O)Nc2ccc(F)c(Cl)c2)CC1	PMP22 txn 12µM, S16 viability inconclusive | NLuc saturating inactive | NLuc Km counter inactive | FLuc ctr PMP22 inactive | S16 F2sN tox cnf inactive | PMP22 txn cnf inactive
Cc1ccc(C)n1-c1nnc(N2CCCC(C(=O)Nc3ccccc3Br)C2)s1 (stereo not drawn)	PMP22 txn 17µM | NLuc saturating inactive | NLuc Km counter inconclusive | FLuc ctr PMP22 inactive | S16 F2sN tox cnf inactive | PMP22 txn cnf inactive
N#Cc1c(NC(=O)c2cccc3ccccc23)sc2c1CCCC2	none (no result: PMP22 txn, pS6 MEF inh, S16 viability)
CCC[C@H]1C[C@H](C(=O)N[C@@H]([C@@H]2O[C@@H](SC)[C@@H](O)[C@@H](O)[C@@H]2O)[C@H](C)Cl)N(C)C1	none (no result: PMP22 txn, pS6 MEF inh, S16 viability)
C=CC[C@@H]1C=C(C)C[C@H](C)C[C@H](OC)[C@H]2O[C@@](O)(C(=O)C(=O)N3CCCC[C@H]3C(=O)O[C@H](C(C)=C[C@@H]3CC[C@H](O)[C@H](OC)C3)[C@@H](C)[C@@H](O)CC1=O)[C@@H](C)C[C@@H]2OC	none (no result: PMP22 txn, pS6 MEF inh, S16 viability)
O=c1ccn([C@@H]2O[C@H](CO)[C@H](O)[C@H]2O)c(=O)[nH]1	none (no result: PMP22 txn, pS6 MEF inh, S16 viability)
C[C@@H]1[C@H](C)CC[C@]2(C(=O)O)CC[C@]3(C)C(=CC[C@@H]4[C@@]5(C)C[C@@H](O)[C@H](O)[C@@](C)(CO)[C@H]5CC[C@]43C)[C@@H]12	none (no result: PMP22 txn, pS6 MEF inh, S16 viability)
COc1ccc(C(C)=O)cc1CSc1nc(NCc2ccccc2)c2ccccc2n1	PMP22 txn inconclusive

Source: PubChem
